From PubChem BioAssay AID1159580 (chemical genetic matrix, 2015)
Values joined by “and” are separate entries in the source; they are usually repeats but may differ in a detail not shown here. Equal values may be shown once. Among all 5,500 compounds or so, about 2,000 (36%) were called active. About 18% were inconclusive and are not listed. Cut-off read from the data, not from the text of the source: active = normalized growth mostly below about 0.91 (no sharp cut-off); inconclusive = no clear call, values can overlap the other calls; inactive = mostly above about 0.92. This is one part of the list.

Experiment: chemical genetic growth profiling, strain panel (AID 1159580);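 note: tested at 20 µM; growth read once vehicle control cultures reached saturation at 30 °C; 1 = growth at the plate median or of vehicle wells; lower values mean less growth of the strain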
Details: S. cerevisiae deletion strains, growth OD

Measured: normalized growth

C=CC(C)(O)CC/C=C(\C)CCC=C(C)C (configuration not stated)
inactive: locus YAL013W, strain DEP1, stronger effect = lower value 0.947 | locus YAL021C, strain ccr4, stronger effect = lower value 0.913 | locus YAL026C, strain drs2, stronger effect = lower value 0.958 | locus YAL030W, strain snc1, stronger effect = lower value 0.986 | locus YBL061C, strain skt5, stronger effect = lower value 0.951 | locus YBR009C, strain hhf1, stronger effect = lower value 0.923 | locus YBR021W, strain FUR4, stronger effect = lower value 0.863 | locus YBR023C, strain chs3, stronger effect = lower value 0.938 | locus YBR171W, strain sec66, stronger effect = lower value 0.965 | locus YBR229C, strain ROT2, stronger effect = lower value 0.999 | locus YBR231C, strain swc5, stronger effect = lower value 0.98 | locus YCL011C, strain gbp2, stronger effect = lower value 0.949 | locus YCL016C, strain dcc1, stronger effect = lower value 0.965 | locus YCL029C, strain bik1, stronger effect = lower value 0.993 | locus YCL061C, strain MRC1, stronger effect = lower value 0.969 | locus YCL069W, strain vba3, stronger effect = lower value 0.968 | locus YCR088W, strain abp1, stronger effect = lower value 0.975 | locus YDL005C, strain med2, stronger effect = lower value 0.956 | locus YDL035C, strain GPR1, stronger effect = lower value 0.956 | locus YDL040C, strain nat1, stronger effect = lower value 0.982 | locus YDL074C, strain BRE1, stronger effect = lower value 0.886 | locus YDL101C, strain DUN1, stronger effect = lower value 0.958 | locus YDL185W, strain tfp1, stronger effect = lower value 1.02 | locus YDL192W, strain arf1, stronger effect = lower value 0.952 | locus YDR001C, strain nth1, stronger effect = lower value 0.98 | locus YDR069C, strain doa4, stronger effect = lower value 0.946 | locus YDR101C, strain arx1, stronger effect = lower value 0.992 | locus YDR137W, strain rgp1, stronger effect = lower value 0.916 | locus YDR159W, strain sac3, stronger effect = lower value 0.862 | locus YDR162C, strain NBP2, stronger effect = lower value 0.92 | locus YDR297W, strain sur2, stronger effect = lower value 0.974 | locus YDR318W, strain mcm21, stronger effect = lower value 0.99 | locus YDR334W, strain swr1, stronger effect = lower value 0.944 | locus YDR335W, strain msn5, stronger effect = lower value 0.979 | locus YDR388W, stronger effect = lower value 0.985 | locus YDR502C, strain sam2, stronger effect = lower value 0.978 | locus YEL003W, strain gim4, stronger effect = lower value 0.983 | locus YEL037C, strain rad23, stronger effect = lower value 0.964 | locus YEL061C, strain CIN8 (second series), stronger effect = lower value 0.978 | locus YEL061C, strain CIN8, stronger effect = lower value 0.937 | locus YER015W, strain faa2, stronger effect = lower value 0.974 | locus YER016W, strain bim1, stronger effect = lower value 0.988 | locus YER110C, stronger effect = lower value 1.01 | locus YER111C, strain swi4, stronger effect = lower value 0.947 | locus YER167W, strain BCK2, stronger effect = lower value 0.944 | locus YFR010W, strain ubp6, stronger effect = lower value 0.903 | locus YGL078C, strain dbp3, stronger effect = lower value 0.988 | locus YGL086W, strain mad1, stronger effect = lower value 0.981 | locus YGL167C, strain pmr1, stronger effect = lower value 0.984 | locus YGL173C, strain kem1, stronger effect = lower value 0.965 | locus YGL227W, strain vid30, stronger effect = lower value 0.979 | locus YGL240W, strain doc1, stronger effect = lower value 0.964 | locus YGL248W, strain PDE1, stronger effect = lower value 0.931 | locus YGL253W, strain hxk2, stronger effect = lower value 0.984 | locus YGR135W, strain pre9, stronger effect = lower value 0.967 | locus YGR252W, strain gcn5, stronger effect = lower value 1.03 | locus YHR013C, strain ard1, stronger effect = lower value 0.964 | locus YHR027C, strain rpn1, stronger effect = lower value 0.978 | locus YHR079C, strain IRE1 (second series), stronger effect = lower value 0.999 | locus YHR094C, strain hxt1, stronger effect = lower value 1.02 | locus YHR129C, strain ARP1, stronger effect = lower value 0.939 | locus YHR200W, strain rpn10, stronger effect = lower value 0.991 | locus YIL066C, strain RNR3, stronger effect = lower value 0.934 | locus YIL073C, strain SPO22, stronger effect = lower value 0.88 | locus YIL125W, strain kgd1, stronger effect = lower value 1.02 | locus YIR030C, strain dcg1, stronger effect = lower value 1.01 | locus YJL092W, strain hpr5, stronger effect = lower value 0.965 | locus YJL095W, strain BCK1 (second series), stronger effect = lower value 0.99 | locus YJL095W, strain BCK1, stronger effect = lower value 0.869 and 0.946 | locus YJL115W, strain asf1, stronger effect = lower value 0.954 | locus YJL129C, strain trk1, stronger effect = lower value 0.923 | locus YJL134W, strain LCB3, stronger effect = lower value 0.997 | locus YJL154C, strain vps35, stronger effect = lower value 0.959 | locus YJL168C, strain set2, stronger effect = lower value 1.01 | locus YJL187C, strain SWE1 (second series), stronger effect = lower value 0.946 | locus YJL187C, strain SWE1, stronger effect = lower value 0.986 | locus YJR043C, strain POL32, stronger effect = lower value 0.978 | locus YJR066W, strain TOR1, stronger effect = lower value 0.911
active: locus YDR195W, strain ref2 0.662 | locus YDR392W, strain spt3, stronger effect = lower value 0.454 | locus YER155C, strain BEM2 (second series), stronger effect = lower value 0.777 | locus YER155C, strain BEM2, stronger effect = lower value 0.807 | locus YHR079C, strain IRE1, stronger effect = lower value 0.81 | locus YHR142W, strain chs7, stronger effect = lower value 0.75 | locus YJL164C, strain tpk1, stronger effect = lower value 0.915 | locus YJL166W, strain qcr8, stronger effect = lower value 0.902
0.955 (inactive) and 0.825 (active): locus YHR030C, strain SLT2, stronger effect = lower value
